“And” between values parts separate entries of the source, which are not always exact repeats. Equal entries are not always repeated. Results filed as inconclusive are left out. The source made the active and inactive calls. The call rests on the fitted dose curve; in most records, active means well fitted curve in the direction sought with a large enough effect in the repeat runs; inconclusive means weak or mixed curves; inactive means no such curve, though single readings can be large; an effect the other way counts as inactive or inconclusive.
Columns and labels:
[1] = A CellTox Green Cytotoxicity Assay to monitor cytotoxicity in HEK293 cells - 40 hour (AID 1224871); further: nearly all actives have a fitted effect of over 45% in size; further: potency means the concentration at half of the fitted maximal effect
Summary of the method: (§1)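 Real-time, in one plate: 600 HEK293 cells/well with dead-cell DNA dye, pinned compound after 5 h, 37 C incubation over 40 h; viable cells give no appreciable fluorescence.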

[2] = qHTS RealTime-Glo MT Cell Viability Assay in HEK293 cells - 16 hour (AID 1224872); further: nearly all actives have a fitted effect of over 50% in size; further: potency means the concentration at half of the fitted maximal effect
Summary of the method: (§2)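 Reads taken at 0, 8, 16, 24, 32 and 40 h from the same wells. HEK293 cells (600/well) carried RealTime-Glo reagents from seeding, with compound added after a 5 h settle at 37 C.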

[3] = qHTS RealTime-Glo MT Cell Viability Assay in HepG2 cells - 8 hour (AID 1224873); further: nearly all actives have a fitted effect of over 55% in size; further: potency means the concentration at half of the fitted maximal effect
Summary of the method: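 Real-time viability: cells seeded at 600 per well together with NanoLuc and cell-permeant prosubstrate, compounds added after 5 h incubation. Luminescence tracked at 0, 8, 16, 24, 32 and 40 h of exposure.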

[4] = qHTS RealTime-Glo MT Cell Viability Assay in HEK293 cells - 40 hour (AID 1224874); conditions: RealTime-Glo luminescence; max response: active compounds read low; further: nearly all actives have a fitted effect of over 50% in size; further: potency means the concentration at half of the fitted maximal effect
Summary of the method: (§3)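 Kinetic, non-lysing viability readout. Seed HEK293 (600/well) with reagent, incubate 5 h at 37 C/5% CO2, pin 23 nL compound in DMSO, incubate at 37 C, read luminescence at 0, 8, 16, 24, 32, 40 h.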

[5] = A CellTox Green Cytotoxicity Assay to monitor cytotoxicity in HEK293 cells - 24 hour (AID 1224875); further: series mostly up to about 77 µM; nearly all actives have a fitted effect of over 45% in size
Summary of the method: as §1

[6] = A CellTox Green Cytotoxicity Assay to monitor cytotoxicity in HepG2 cells - 16 hour (AID 1224876); further: nearly all actives have a fitted effect of over 45% in size; further: potency means the concentration at half of the fitted maximal effect
Summary of the method: (§4)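 Cytotoxicity was tracked as dead-cell DNA fluorescence in HepG2 cells treated with test compounds at 37 C; each time-point value comes from one kinetic series spanning 0, 8, 16, 24, 32 and 40 h.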

[7] = qHTS RealTime-Glo MT Cell Viability Assay in HepG2 cells - 32 hour (AID 1224877); further: nearly all actives have a fitted effect of over 55% in size; further: potency means the concentration at half of the fitted maximal effect
Summary of the method: (§5)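 HepG2 suspension premixed with RealTime-Glo reagents is plated at 600 cells per well and left 5 h at 37 C/5% CO2. Compounds in DMSO then go in, and bioluminescence reflecting viable cell number is recorded over 40 h.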

[8] = A CellTox Green Cytotoxicity Assay to monitor cytotoxicity in HepG2 cells - 24 hour (AID 1224878); further: nearly all actives have a fitted effect of over 45% in size; further: potency means the concentration at half of the fitted maximal effect
Summary of the method: as §4

[9] = A CellTox Green Cytotoxicity Assay to monitor cytotoxicity in HepG2 cells - 40 hour (AID 1224879); further: nearly all actives have a fitted effect of over 40% in size; further: potency means the concentration at half of the fitted maximal effect
Summary of the method: as §4

[10] = A CellTox Green Cytotoxicity Assay to monitor cytotoxicity in HEK293 cells - 32 hour (AID 1224881); further: nearly all actives have a fitted effect of over 40% in size; further: potency means the concentration at half of the fitted maximal effect
Summary of the method: as §1

[11] = A CellTox Green Cytotoxicity Assay to monitor cytotoxicity in HepG2 cells - 0 hour (AID 1224882); further: nearly all actives have a fitted effect of over 35% in size
Summary of the method: as §4

[12] = A CellTox Green Cytotoxicity Assay to monitor cytotoxicity in HepG2 cells - 32 hour (AID 1224883); further: nearly all actives have a fitted effect of over 50% in size; further: potency means the concentration at half of the fitted maximal effect
Summary of the method: as §4

[13] = A CellTox Green Cytotoxicity Assay to monitor cytotoxicity in HEK293 cells - 8 hour (AID 1224884); further: nearly all actives have a fitted effect of over 35% in size; further: potency means the concentration at half of the fitted maximal effect
Summary of the method: as §1

[14] = qHTS RealTime-Glo MT Cell Viability Assay in HepG2 cells - 16 hour (AID 1224885); further: nearly all actives have a fitted effect of over 50% in size; further: potency means the concentration at half of the fitted maximal effect
Summary of the method: as §5

[15] = qHTS RealTime-Glo MT Cell Viability Assay in HEK293 cells - 24 hour (AID 1224886); further: nearly all actives have a fitted effect of over 50% in size; further: potency means the concentration at half of the fitted maximal effect
Summary of the method: as §2

[16] = qHTS RealTime-Glo MT Cell Viability Assay in HEK293 cells - 8 hour (AID 1224887); further: nearly all actives have a fitted effect of over 50% in size; further: potency means the concentration at half of the fitted maximal effect
Summary of the method: as §3

[17] = A CellTox Green Cytotoxicity Assay to monitor cytotoxicity in HEK293 cells - 16 hour (AID 1224888); further: nearly all actives have a fitted effect of over 35% in size; further: potency means the concentration at half of the fitted maximal effect
Summary of the method: as §1

[18] = qHTS RealTime-Glo MT Cell Viability Assay in HepG2 cells - 0 hour (AID 1224889); further: nearly all actives have a fitted effect of over 50% in size; further: potency means the concentration at half of the fitted maximal effect
Summary of the method: as §5

[19] = A CellTox Green Cytotoxicity Assay to monitor cytotoxicity in HepG2 cells - 8 hour (AID 1224890); further: nearly all actives have a fitted effect of over 45% in size; further: potency means the concentration at half of the fitted maximal effect
Summary of the method: as §4

[20] = qHTS RealTime-Glo MT Cell Viability Assay in HEK293 cells - 0 hour (AID 1224880)
Summary of the method: as §3
On the % scale 0 is the no-effect control and ±100 the full control effect.

c1ccc(CN2CCNCC2)cc1
inactive: Potency [1] | Potency [2] | Potency [3] | max response [4] 3.29% | Potency [5] | Potency [6] | Potency [7] | Potency [8] | Potency [9] | Potency [10] | Potency [11] | Potency [12] | Potency [13] | Potency [14] | Potency [15] | Potency [16] | Potency [17] | Potency [18] | Potency [19]

CCCCCCCCCC(=O)O[C@H]1CC[C@H]2[C@@H]3CCC4=CC(=O)CC[C@@H]4[C@H]3CC[C@]12C
inactive: Potency [1] | Potency [2] | Potency [3] | max response [4] 3.16% | Potency [5] | Potency [6] | Potency [7] | Potency [8] | Potency [9] | Potency [10] | Potency [11] | Potency [12] | Potency [13] | Potency [14] | Potency [15] | Potency [16] | Potency [17] | Potency [18] | Potency [19]

CC(C)N(CCC(C(N)=O)(c1ccccc1)c1ccccn1)C(C)C (stereo unspecified)
inactive: Potency [1] | Potency [2] | Potency [3] | max response [4] 2.75% | Potency [5] | Potency [6] | Potency [7] | Potency [8] | Potency [9] | Potency [10] | Potency [11] | Potency [12] | Potency [13] | Potency [14] | Potency [15] | Potency [16] | Potency [18] | Potency [19]

CCOS(C)(=O)=O
inactive: Potency [1] | Potency [2] | Potency [3] | max response [4] -7.66% | Potency [5] | Potency [6] | Potency [7] | Potency [8] | Potency [9] | Potency [10] | Potency [11] | Potency [12] | Potency [13] | Potency [14] | Potency [15] | Potency [16] | Potency [17] | Potency [18] | Potency [19]

CN1C(=O)NC(=O)C(C)(C2=CCCCC2)C1=O (stereo unspecified)
inactive: Potency [1] | Potency [2] | Potency [3] | max response [4] 11.8% | Potency [5] | Potency [6] | Potency [7] | Potency [8] | Potency [9] | Potency [10] | Potency [11] | Potency [12] | Potency [13] | Potency [14] | Potency [15] | Potency [16] | Potency [17] | Potency [18] | Potency [19]

C=CC(C)=O
inactive: Potency [1] | Potency [2] | Potency [3] | max response [4] 4.78% | Potency [5] | Potency [6] | Potency [7] | Potency [8] | Potency [9] | Potency [10] | Potency [11] | Potency [12] | Potency [13] | Potency [14] | Potency [15] | Potency [16] | Potency [17] | Potency [19]

O=C=Nc1ccc(Cl)cc1
inactive: Potency [1] | Potency [2] | Potency [3] | max response [4] -3% | Potency [5] | Potency [6] | Potency [7] | Potency [8] | Potency [20] | Potency [10] | Potency [11] | Potency [12] | Potency [13] | Potency [14] | Potency [15] | Potency [16] | Potency [18] | Potency [19]

CCCCN=C=O
inactive: Potency [1] | Potency [2] | Potency [3] | max response [4] 2.49% | Potency [5] | Potency [6] | Potency [7] | Potency [8] | Potency [9] | Potency [10] | Potency [11] | Potency [12] | Potency [13] | Potency [14] | Potency [15] | Potency [16] | Potency [17] | Potency [18] | Potency [19]

IC(I)=C(I)I
inactive: Potency [11]
active: Potency [1] 54.9 µM | Potency [2] 9.77 µM | Potency [3] 1.55 µM | Potency [4] 6.16 µM | Potency [6] 24.5 µM | Potency [7] 0.436 µM | Potency [8] 19.5 µM | Potency [9] 12.3 µM | Potency [10] 54.9 µM | Potency [12] 13.8 µM | Potency [13] 54.9 µM | Potency [14] 0.776 µM | Potency [15] 6.92 µM | Potency [16] 17.4 µM | Potency [17] 54.9 µM | Potency [19] 38.9 µM

CNC(C)Cc1ccccc1OC (stereo unspecified)
inactive: Potency [1] | Potency [2] | Potency [3] | max response [4] 1.99% | Potency [5] | Potency [7] | Potency [8] | Potency [9] | Potency [20] | Potency [10] | Potency [11] | Potency [12] | Potency [13] | Potency [14] | Potency [15] | Potency [16] | Potency [17] | Potency [18]

O=[Se]=O
inactive: Potency [2] | Potency [3] | Potency [5] | Potency [6] | Potency [8] | Potency [20] | Potency [11] | Potency [13] | Potency [14] | Potency [16] | Potency [17] | Potency [19]
active: Potency [1] 24.4 µM | Potency [4] 17.3 µM | Potency [9] 19.4 µM | Potency [12] 24.4 µM | Potency [15] 17.3 µM

Clc1ccc(C2(Cn3cncn3)CC(Br)CO2)c(Cl)c1 (stereo unspecified)
active: Potency [2] 24.4 µM | Potency [4] 21.7 µM | Potency [9] 38.7 µM | Potency [12] 34.5 µM | Potency [15] 27.4 µM
inactive: Potency [1] | Potency [3] | Potency [6] | Potency [7] | Potency [20] | Potency [10] | Potency [11] | Potency [13] | Potency [17] | Potency [18] | Potency [19]

ClCc1ccccc1
inactive: Potency [1] | Potency [2] | Potency [3] | max response [4] 2.64% | Potency [5] | Potency [6] | Potency [7] | Potency [8] | Potency [9] | Potency [10] | Potency [11] | Potency [12] | Potency [13] | Potency [14] | Potency [15] | Potency [16] | Potency [17] | Potency [19]

C=CCOC(C)=O
inactive: Potency [1] | Potency [2] | Potency [3] | max response [4] -6.55% | Potency [5] | Potency [6] | Potency [7] | Potency [8] | Potency [9] | Potency [10] | Potency [11] | Potency [12] | Potency [13] | Potency [14] | Potency [15] | Potency [16] | Potency [17] | Potency [19]
active: Potency [18] 12.1 µM

CN1C[C@H](CNC(=O)OCc2ccccc2)C[C@@H]2c3cccc4c3c(cn4C)C[C@H]21
active: Potency [2] 21.3 µM | Potency [4] 23.9 µM | Potency [6] 23.9 µM | Potency [7] 23.9 µM | Potency [8] 26.8 µM | Potency [9] 23.9 µM | Potency [12] 26.8 µM | Potency [15] 21.3 µM
inactive: Potency [1] | Potency [3] | Potency [5] | Potency [20] | Potency [10] | Potency [11] | Potency [13] | Potency [17] | Potency [18] | Potency [19]

CCc1ccc(C(=O)NN(C(=O)c2cc(C)cc(C)c2)C(C)(C)C)cc1
inactive: Potency [1] | Potency [2] | Potency [3] | max response [4] -11.5% | Potency [5] | Potency [6] | Potency [7] | Potency [8] | Potency [9] | Potency [10] | Potency [11] | Potency [12] | Potency [13] | Potency [14] | Potency [15] | Potency [16] | Potency [17] | Potency [18] | Potency [19]

Brc1ccc(Oc2ccccc2)cc1
inactive: Potency [2] | Potency [3] | max response [4] 1.37% and 1.64% | Potency [6] | Potency [7] | Potency [8] | Potency [9] | Potency [20] | Potency [11] | Potency [12] | Potency [13] | Potency [14] | Potency [15] | Potency [16] | Potency [17] | Potency [18] | Potency [19]
active: Potency [1] 44.7 µM and 21.9 µM | Potency [10] 50.2 µM and 21.9 µM

CC(C)(OO)c1ccccc1
inactive: Potency [1] | Potency [2] | Potency [3] | max response [4] -0.0681% | Potency [5] | Potency [6] | Potency [7] | Potency [8] | Potency [9] | Potency [10] | Potency [11] | Potency [12] | Potency [13] | Potency [14] | Potency [15] | Potency [16] | Potency [17] | Potency [19]

OCCCBr
inactive: Potency [1] | Potency [2] | Potency [3] | max response [4] -0.927% | Potency [5] | Potency [6] | Potency [7] | Potency [8] | Potency [9] | Potency [20] | Potency [10] | Potency [11] | Potency [12] | Potency [14] | Potency [15] | Potency [16] | Potency [18] | Potency [19]

From PubChem BioAssay (Tox21)
